Data as given in PubChem BioAssay.

Assay: NFkB reporter suppression in cystic fibrosis bronchial cells – cell-based, uHTS hits, panel, cytotoxicity readout, dose response (AID 624344)
Conditions: CF bronchial epithelial cells, PAF-induced NFkB reporter inhibition, with PAF, run 1; at 79 µM (top of the series) unless noted

Structure (SMILES)	inhibition
O=C(NCc1cccnc1)/C(=C\c1ccc(-c2cccc(Cl)c2)o1)S(=O)(=O)c1ccccc1	101%
COc1cc2c(c(OC)c1OC)-c1ccc(SC)c(=O)cc1C(NC(=O)C(F)(F)F)CC2 (configuration not stated)	72.8%
COc1ccc(C2CNC(=O)C2)cc1OC1CCCC1 (configuration not stated)	84.8%
C=CCN1c2ccccc2Sc2cnccc21	105%
CC(C)C[C@H](CO)Nc1nc(Nc2cccc(Cl)c2)c2ncn(C(C)C)c2n1	112%
Clc1ccccc1C1=Nn2c(nnc2-c2ccncc2)SC1	109%
COc1ccc(Nc2nccc(-c3cccc(N)c3)n2)cc1	103%

Assay: as above
Conditions: CF bronchial epithelial cells, PAF-induced NFkB reporter inhibition, with PAF, run 2; at 79 µM (top of the series) unless noted

Structure (SMILES)	inhibition
CCn1c(=O)c2c(cnn2C)c2ccccc21	103%
CCOc1cc2c(cc1O)C(=NO)CC1C2CCC2(C)C(O)CCC12 (configuration not stated)	112%
CCOc1ccc(NCc2cc3c(C(C)(C)C)nn(-c4ccccc4)c3[nH]c2=O)cc1	109%
CS(=O)(=O)Nc1cccc(-c2cc(NC=O)c3ncc(-c4ccc(F)cc4)n3c2)c1	88.3%
C=C1C(=O)OC2CC1C(O)CC(C)=CCCC(C)=CC(O)CC2C (configuration not stated)	110%
COc1ccc2cc3c(N)nn(C(=O)Cc4ccccc4OC)c3nc2c1	100%
CN(C)CCCN(C(=O)CCSc1ccccc1)c1nc2cc3c(cc2s1)OCO3	116%
O=C(NNc1ccccc1Br)C(O)(c1cccc(C(F)(F)F)c1)c1cccc(C(F)(F)F)c1	104%
CC1CCc2sc3ncnc(N4CCOCC4)c3c2C1 (configuration not stated)	101%
COc1ccccc1NS(=O)(=O)c1ccc(-c2cnc(C3CC3)o2)cc1	97.8%
Cc1cc(C)nc(Sc2ncnc(N)c2[N+](=O)[O-])n1	88.9%
O=C(NCc1ccco1)c1nc2c(nnn2Cc2ccccc2Cl)c(=O)[nH]1	107%
CCC(=O)Nc1nc(C)c(-c2csc(Nc3cccc(O)c3)n2)s1	104%
Nc1nccc(SCc2ccc(Cl)cc2Cl)n1	74.1%
CC1C(=O)N(Cc2cn(Cc3ccco3)nn2)CCS(=O)(=O)N1Cc1ccc(-c2ccccc2C(F)(F)F)cc1 (configuration not stated)	114%
CC(C)C[C@@H](CN1CCCC1CN1C(=S)NC[C@@H]1Cc1ccc(O)cc1)N1C[C@H](Cc2ccc(O)cc2)N(CCc2ccccc2)C1=S (some centres not stated)	101%
CC(=O)c1cccc(NC(=O)COC(=O)c2ccc(S(C)(=O)=O)c([N+](=O)[O-])c2)c1	93.4%
Cc1ccc(N=Cc2cc3c(cc2O)OC(N)=C(C#N)C3c2ccccc2)cc1 (configuration not stated)	60.7%
O=C(Nc1cccc(S(=O)(=O)N2CCCCC2)c1)Nc1ccc(Cl)cc1Cl	117%
COc1ccc(/C=N/NC(=O)c2[nH]c3ccc(Br)cc3c2-c2ccccc2)cc1	71.3%

Structure (SMILES)	inhibition
COc1ccc(NC(=O)c2cc3c(-c4ccc(OC)c(OC)c4)nn(C)c3s2)cc1OC	101%
CCOC(=O)c1[nH]c(C)c(C(=O)N2CCc3ccccc32)c1C	43.6%
CS(=O)(=O)c1ncc(Cl)c(C(=O)Nc2ccc(OC(F)F)cc2)n1	90.1%
CC(C)=CCc1c(O)cc(O)c2c1OC(c1ccc(O)cc1)CC2=O (configuration not stated)	108%
O=C1C=C(NC2=CC3OC(c4ccccc4)OCC3OC2=O)CCC1 (configuration not stated)	111%
COc1cccc(-c2cc(NC=O)c3ncc(-c4ccc(C(C)=O)cc4)n3c2)c1	93.6%
Cc1nc([N+](=O)[O-])c(Sc2nc3ccc([N+](=O)[O-])cc3[nH]2)n1Cc1ccccc1	112%
O=c1c(-c2c(O)cc(O)c3c2O[C@H](c2ccc(O)cc2)CC3)c(-c2ccc(O)cc2)oc2cc(O)cc(O)c12	102%
Cc1c([N+](=O)[O-])c2ccc(O)cc2n1-c1ccccc1	94.8%
CCN1CCN(Cc2ccc(NC(=O)c3ccc(C)c(NC(=O)N4CCNC4=O)c3)cc2C(F)(F)F)CC1	119%
COCc1cc(S(=O)c2ccc(Cl)cc2)nc(C)n1 (configuration not stated)	105%
O=C(c1cc([N+](=O)[O-])ccc1N1CCOCC1)N1CCN(c2ccccc2)CC1	79.6%
Oc1ccc(Cl)cc1Cc1cc(Cl)ccc1O	107%
O=C(NCc1cccnc1)/C(=C\c1ccc(-c2cccc(Cl)c2)o1)S(=O)(=O)c1ccccc1	99.2%
COc1cc2c(c(OC)c1OC)-c1ccc(SC)c(=O)cc1C(NC(=O)C(F)(F)F)CC2 (configuration not stated)	79%
COc1ccc(C2CNC(=O)C2)cc1OC1CCCC1 (configuration not stated)	81.6%
C=CCN1c2ccccc2Sc2cnccc21	116%
CC(C)C[C@H](CO)Nc1nc(Nc2cccc(Cl)c2)c2ncn(C(C)C)c2n1	100%
Clc1ccccc1C1=Nn2c(nnc2-c2ccncc2)SC1	100%
COc1ccc(Nc2nccc(-c3cccc(N)c3)n2)cc1	117%
